From PubChem BioAssay (EPA / NIEHS) come the findings set out here.

The source made the active and inactive calls. Rule for the calls: active = hit-call score of the fitted dose curve at least 0.9, where 1 is the maximum; inactive = score below 0.9.

Read-out in this assay: Cytochrome P450 (CYP1A2), CYP1A2 (gene 1544)
Kind of assay: LTEA_HepaRG_CYP1A2: Life Technologies and Expression Analysis (LTEA) Assay for Cytochrome P450 (CYP1A2) using HepaRG (AID 2283479).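 For AC50: TaqMan qRT-PCR transcript level normalized to ACTB GAPDH and POLR2A.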 As to conditions: mRNA level, 48 h; actives raise or lower the signal. As to the method:
LTEA_HepaRG is a cell based, multiplexed-readout assay that uses HepaRG, a human liver cell line, with measurements taken at 48 hours after chemical dosing on a 96-well plate.LTEA_HepaRG_CYP1A2 is one of 102 assay component(s) measured in the LTEA HepaRG cell culture assay. It is a marker of NR mediated metabolism.Data from the assay component LTEA_HepaRG_CYP1A2 was analyzed into 1 endpoint. This assay endpoint, LTEA_HepaRG_CYP1A2, was analyzed with bidirectional fitting relative to DMSO as the negative control and baseline of activity. Using a type of inducible reporter, measures of mRNA induction for gain or loss-of-signal activity can be used to understand regulation of transcription factor activity. To generalize the intended target to other relatable targets, this assay endpoint is annotated to the cyp intended target family, where the subfamily is xenobiotic metabolism.
A total of 1060 chemcials from the ToxCast library were tested in eight-point concentration-response experiments. Cell culture and cytotoxicity assays were conducted at Thermo Fisher Scientific's Custom Services facility (Madison, WI). A single lot of human HepaRG cells (Thermo Fisher Scientific, Frederick, MD) was used for the cell culture experiments. 96-well format collagen type I coated plates of human HepaRG cells were prepared using established methods. Briefly, cryopreserved HepaRG cells were thawed, plated at a density of approximately 100,000 cells/well in HepaRG Thaw, Plate, and General Purpose media (HPRG770, Thermo Fisher Scientific), and incubated for 48 hours. 0.5% DMSO was selected as vehicle control to balance the requisite need of DMSO in HepaRG cultures to maintain differentiation (for example, baseline metabolism, proportions of hepatocytes vs. cholangiocytes), while enabling further hepatic receptor pathway activation (for example, PXR and CAR) in response to chemical exposure. 48 hours after plating, the culture medium was replaced with HepaRG Serum-Free Incudtion Media. Cells were exposed to each test chemical in duplicate and maintained in CO2 incubators for another 48 hours. Chemical plates were thawed to room temperature and 200x concentrations of treatment groups were prepared. 8-point conentration-reponse curves were made with the highest exposure at 100 uM, followed by half-log dilutions, all in 0.5% DMSO. Each test plate contained variouse controls, induction positive controls (1mM phenobarbital), cytotoxicity positive controls ([…] aflatoxin B1), vehicle controls (0.5% DMSO), and total lysis controls (0.5% DMSO). Cell morphology images were taken using an Essen IncuCyte FLR automated microscope, with six 96-well plates imaged in about 24 minutes. Images were captured and exported and JPEG files. Spent culture media was transfered to black-well plates for the LDH assay, and remaining media was sorted at -80 C for later use. Cells were treated with RLT buffer and frozen until shipped for gene expression analysis. Total RNA was isolated from the cell suspension in 75 uL of Buffer RLT (Qiagen, Germantown, MD 20874) by Quintiles/Expression Analysis (Durham, NC) using a custom isolation procedure. Total RNA from each plate well was transferred to a preamplification plate. Fluidigm's 96.96 Dynamic ArrayTM (Fluidigm, Amsterdam, the Netherlands) technology was used for gene expression analyses by quantitative reverse transcription polymerase chain reaction (qRT-PCR, performed by Quintiles/Expression Analysis, Durham, NC)89. Standard TaqManTM Assays (Applied Biosystems/ThermoFisher Scientific, Foster City, CA) were used to assess the expression of 93 genes selected based on their selectivity and sensitivity to important hepatic receptors known to be modulated by environmental chemicals; importance in human hepatocyte functionality; and hepatotoxicity. […]
Turning to `CC(C)(C)C(=O)C(Oc1ccc(Cl)cc1)n1cncn1` (stereo not given), the compound was classed as inactive.
Turning to `Cn1c(-c2ccccc2)cc(-c2ccccc2)[n+]1C`, the AC50 is 13.2 µM (active).
On to `O=C1C2CC=CCC2C(=O)N1SC(Cl)(Cl)Cl` (stereo not given), for which the compound was called inactive.
For `CCC(C)n1c(=O)[nH]c(C)c(Br)c1=O` (stereo not given), the AC50 is 8.92 µM (active).
As to `COCc1cnc(C2=NC(C)(C(C)C)C(=O)N2)c(C(=O)O)c1` (stereo not given), the outcome was inactive.
For the compound `N#CN=C1SCCN1Cc1ccc(Cl)nc1`, the compound was classed as inactive.
Take `N#Cc1c[nH]cc1-c1cccc2c1OC(F)(F)O2`: the AC50 is 21.3 µM (active).
Same read-out and setting: for `Nc1cnn(-c2ccccc2)c(=O)c1Cl` the value was 80.6 µM (active).
Consider `Cc1nc(N(C)C)nc(OC(=O)N(C)C)c1C`, for which the outcome was inactive.
Same read-out and setting: then `CCSC(=O)N1CCCCCC1`, with “inactive”.
Regarding `CCNP(=S)(OC)O/C(C)=C/C(=O)OC(C)C` (stereo not given), the AC50 is 18 µM (active).
Take `CC1(C)CON(Cc2ccccc2Cl)C1=O`: the result was inactive.
As for `COP(=S)(OC)Oc1ccc([N+](=O)[O-])c(C)c1`, the concentration at half-maximal activity (AC50) was 50 µM (active).
Same read-out and setting: then `COc1ccc(-c2ccccc2)cc1NNC(=O)OC(C)C`, with 74.5 µM (active).
Same read-out and setting: for `O=c1n(Cl)c(=O)n(Cl)c(=O)n1Cl` the value was 50 µM (active).
Turning to `CCNC(=O)NC(=O)C(C#N)=NOC`, the call was inactive.
Still for that read-out and setting: then `CSC(=O)c1c(C(F)F)nc(C(F)(F)F)c(C(=O)SC)c1CC(C)C`, with “inactive”; and `O=C(Nc1ccccc1-c1ccc(Cl)cc1)c1cccnc1Cl`, with “inactive”; and `CN/C(=N\[N+](=O)[O-])NCc1cnc(Cl)s1`, with “inactive”.
For `COC(=O)c1c(C(F)F)nc(C(F)(F)F)c(C2=NCCS2)c1CC(C)C`, the half-maximal activity concentration (AC50) is 50 µM (active).
As for `CNC(=O)Oc1cccc2ccccc12`, the result was inactive.
In the case of `COc1cc(Cl)c(OC)cc1Cl`, the AC50 was 50 µM (active).
The same measure, in the same setting: for `CCN(CC)c1nc(C)cc(OP(=S)(OC)OC)n1` the value was 38 µM (active); for `Nc1c(Cl)c(Cl)nc(C(=O)O)c1Cl`, 50 µM (active).
On to `CC(C)N1C(=O)c2ccccc2NS1(=O)=O`, for which the compound was called inactive.
The same measure, in the same setting: then `COP(=O)(OC)O/C(C)=C/C(=O)N(C)C`, with “inactive”.
On the same count and under the same terms, then `O=P(O)(O)CCCl`, with “inactive”.
As for `CO/N=C(/C1=NOCCO1)c1ccccc1Oc1ncnc(Oc2ccccc2Cl)c1F`, the AC50 is 13.1 µM (active).
`Cc1cnc(C2=NC(C)(C(C)C)C(=O)N2)c(C(=O)O)c1` (stereo not given): the result was inactive.
Still for that read-out and setting: for `CCOc1nc(F)cc2nc(S(=O)(=O)Nc3c(Cl)cccc3Cl)nn12` the value was “inactive”.
Turning to `C=C(C)CN(CC)c1c([N+](=O)[O-])cc(C(F)(F)F)cc1[N+](=O)[O-]`, the AC50 is 33 µM (active).
On the same count and under the same terms, for `CC1(C)C(C(=O)OC(C#N)c2cccc(Oc3ccccc3)c2)C1(C)C` (stereo not given) the value was 39.6 µM (active); for `Cc1c(COC(=O)[C@@H]2[C@H](/C=C(\Cl)C(F)(F)F)C2(C)C)cccc1-c1ccccc1`, 76.3 µM (active).
Same read-out and setting: then `CCCCC(O)(Cn1cncn1)c1ccc(Cl)cc1Cl` (stereo not given), with 87.4 µM (active).
As for `COC(=O)NS(=O)(=O)c1ccc(N)cc1`, the compound was classed as inactive.
For the compound `COP(=S)(OC)SCn1nnc2ccccc2c1=O`, the AC50 is 33.6 µM (active).
On to `O=C(O)c1c(Cl)ccc2cc(Cl)cnc12`, for which the call was inactive.
Turning to `COCC(=O)N(c1c(C)cccc1C)C(C)C(=O)OC` (stereo not given), the compound was classed as inactive.
In the case of `CC(C)N1C(=O)N(c2ccccc2)CSC1=NC(C)(C)C`, the AC50 was 50 µM (active).
For `COC(=O)N(C(=O)N1CO[C@@]2(C(=O)OC)Cc3cc(Cl)ccc3C2=N1)c1ccc(OC(F)(F)F)cc1`, the AC50 is 10.4 µM (active).

Usually AC50 stands for the midpoint of the concentration-response curve, whichever way the signal moves.
